# Most compounds without a hit are left out; they make up all but 2.3% or so of the library.
# Coupling enz – inhibits coupling enzyme system, counter-screen for aldolase hits; coupling enzyme system counterscreen, AmpLite Red fluorescence; activity change, negative = inhibition, % at 58.2 µM, hits read low; hit rate 0.67% among 290,000; AID 2472; in the data active = activity change below about -30%
#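 First, compound is pin-transferred into glyceraldehyde-3-phosphate coupling-enzyme reagent at 57.5 uM final and held 10 min at RT. Next, substrate, coupling system and AmpLite Red are added. After 20 min RT, fluorescence (525/598 nm) is read.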
# Tau ThT inhib – blocks human tau fibril formation measured by thioflavin T; recombinant tau K18 P301L, heparin-induced fibrillization, ThT fluorescence; Potency, µM (highest dose often 57.4 µM), for the others: top-dose activity, negative = inhibition, most hits filed as inhibitors; hit rate 2.1% among 270,000; note: potency is the fitted concentration of half-maximal effect; nearly all actives have a fitted effect of over 55% in size
#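 In this qHTS, human K18 P301L tau is incubated with compound and heparin for 6 hr at 37 C, and Thioflavin T fluorescence then reports fibril load.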
# Tau fluor cs – counter-screen for tau fibril formation inhibitors; tau K18 P301L Alexa594 fluorescence, heparin fibrillization; hit rate 0.93% among 280,000; Potency, µM (highest dose often 57.7 µM), inactives show top-dose activity change, negative = decrease; note: potency is the fitted concentration of half-maximal effect; nearly all actives have a fitted effect of over 55% in size
#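 Human K18 P301L tau (15 uM unlabeled plus 0.24 uM Alexa 594-labeled, final) in 100 mM sodium acetate pH 7 was mixed with compound and 20 uM heparin and incubated 6 hr at 37 C.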
# USP1 inh – USP1/UAF1 (human) deubiquitinase inhibition; O94782; recombinant USP1/UAF1, Ub-Rhodamine cleavage fluorescence; Potency, µM (titrated, usually from 57.1 µM), inactives show at the top dose activity change, negative = inhibition, actives largely listed as inhibitors; hit rate 0.23% among 390,000; note: potency is the fitted concentration of half-maximal effect; nearly all actives have a fitted effect of over 60% in size
# Target sequence (O94782 whole entry, looked up): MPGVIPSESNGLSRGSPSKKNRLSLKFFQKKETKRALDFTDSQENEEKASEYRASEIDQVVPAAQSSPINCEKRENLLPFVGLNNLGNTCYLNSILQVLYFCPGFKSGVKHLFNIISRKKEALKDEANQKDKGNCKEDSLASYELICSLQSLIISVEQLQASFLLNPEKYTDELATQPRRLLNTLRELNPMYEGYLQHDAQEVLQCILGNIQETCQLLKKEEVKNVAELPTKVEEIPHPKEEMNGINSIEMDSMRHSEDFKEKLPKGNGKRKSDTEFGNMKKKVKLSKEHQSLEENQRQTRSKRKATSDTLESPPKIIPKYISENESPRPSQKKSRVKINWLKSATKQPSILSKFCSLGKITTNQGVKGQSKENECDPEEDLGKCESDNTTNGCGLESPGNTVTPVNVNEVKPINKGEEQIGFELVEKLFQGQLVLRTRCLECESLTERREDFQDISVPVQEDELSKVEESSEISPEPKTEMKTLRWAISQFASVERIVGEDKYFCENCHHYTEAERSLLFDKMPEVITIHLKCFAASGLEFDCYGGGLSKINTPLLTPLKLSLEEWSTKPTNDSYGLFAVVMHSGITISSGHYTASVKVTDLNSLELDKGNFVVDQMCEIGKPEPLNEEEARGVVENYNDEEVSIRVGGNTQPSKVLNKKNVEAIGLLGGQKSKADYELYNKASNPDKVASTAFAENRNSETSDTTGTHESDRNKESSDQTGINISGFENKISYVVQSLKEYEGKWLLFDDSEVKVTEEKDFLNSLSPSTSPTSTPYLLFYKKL
#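 Step one: compound is pinned into 1nM USP1/UAF1 in HEPES pH 7.8 buffer with TCEP. Step two: 15 min room-temperature incubation. Step three: Ub-Rho (150nM final) starts cleavage, tracked by fluorescence over six one-minute reads.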
# Tau fibril FP – blocks human tau fibril formation measured by polarization; P10636; hit rate 0.39% among 280,000; Potency, µM (series often up to 57.7 µM), without a hit: at the top dose activity, negative = inhibition, hits mostly inhibitors; K18 P301L tau heparin fibrillization, Alexa594 FP, 6 h; note: potency is the fitted concentration of half-maximal effect; nearly all actives have a fitted effect of over 55% in size
#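 Heparin (20 uM) drove fibril formation of recombinant tau K18 P301L, 15 uM unlabeled with 0.24 uM Alexa 594 label, for 6 hr at 37 C in 100 mM sodium acetate pH 7. Fluorescence polarization (555/632 nm) read 1 hr after 30 uM ThT.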
# * = called active by the depositor; ? = inconclusive; nt = not tested or not shown; ! = not active in a repeat; [ ] = another dose, or the depositor's remark. Unless noted, calls come from the whole dose curve; as a rule, active = well fitted curve in the direction sought with a large enough effect; inconclusive = small, poorly fitted or top-dose-only effect, or another doubt; inactive = no such curve, though single readings can be large; an effect the other way counts as inactive or inconclusive. % is set by controls: 0 for no effect and ±100 for the full control effect.
SMILES,Coupling enz,Tau ThT inhib,Tau fluor cs,USP1 inh,Tau fibril FP
COc1ccc(C2CC(O)(c3ccccc3)Oc3cc(OC)c(OC)c(OC)c32)cc1 (stereo not drawn),-39*!,5%,?,-29%,0%
O=C(O)c1ccc2c(c1)C(=O)/C(=C\c1ccco1)C2=O,1,11µM*,?,?,16µM*
COc1cccc(Oc2cn[nH]c2-c2ccc(OC)cc2O)c1,-13,-11%,14µM*[quencher],-6%,-11%
Cc1c(Br)c(=O)oc2c(Br)c(O)c(O)cc12,1,13µM*,?,-4%,?
Oc1ccc2ccccc2c1-c1sc(Nc2ccccc2)n[n+]1-c1ccc(F)cc1,-1,nt,nt,265%,nt
CCCc1ccc(OCC(=O)Nc2sc3c(c2C(=O)OCC)CCC(C(C)(C)C)C3)cc1 (stereo not drawn),nt,-9%,-1%,1%,2%
Cc1ccc2c3c1C1(C(=O)N3C(C)(C)CC2C)C(C#N)=C(N)Oc2cc(O)ccc21 (stereo not drawn),0,-13%,-22%,?,2%
CC(NC(=O)c1ccc2c(c1)sc1nc(-c3ccc(F)cc3)cn12)C12CC3CC(CC(C3)C1)C2 (stereo not drawn),nt,0%,5%,-4%,7%
O=C(c1ccccc1)c1coc2c1C(=O)c1ccccc1C2=O,-21,13µM*,?,?,-12%
CCOC(=O)N1CCN(c2cc(N)c([N+](=O)[O-])cc2F)CC1,2,4.5µM*,-16%,-13%,-4%
CCS(=O)(=O)c1oc(-c2ccc(F)cc2)nc1S(=O)(=O)c1ccccc1,nt,15%,3%,?,-9%
O=C1/C(=C/c2ccc([N+](=O)[O-])cc2)C=C(c2ccccc2)N1c1ccc(O)cc1,0,5.6µM*,11µM*[quencher],-6%,-5%
Cc1cccc(NC2=C(C#N)C(=O)NC3(CCCC3)S2)c1,4,?,0%,-6%,?
CCc1ccc(Nc2nc3ccccc3c3nnc(C)n23)cc1,nt,?,-24%,-8%,3%
Cc1ccc(Nc2nc(N3CCOCC3)nc(N3CCOCC3)n2)cc1,-7,-4%,-3%,-9%,2%
O=C(N/N=C1/C[C@@H](O)[C@@H](O)[C@@H]2[C@@H]3C(=O)N(C[C@@H]4CCCO4)C(=O)[C@H]3CC[C@H]12)OCc1ccccc1,4,0%[11.5 µM],1%[11.6 µM],nt,?
Oc1cccc(/C=N/NC(=S)Nc2cccnc2)c1O,-11,4%,5%,-21%,9%
CCOc1ccccc1C(O)C1=CC(=O)c2ccccc2C1=O (stereo not drawn),nt,nt,nt,-16%,nt
Cc1ccccc1OCCNc1cc(N2CCCCC2)ccc1[N+](=O)[O-],0,?,?,-19%,0%
Cc1ccc2c(=O)cc(C(=O)Nc3ccc(S(=O)(=O)N(C)Cc4ccccc4)cc3)oc2c1,nt,3%,-7%,-20%,?
COc1ccc2nc(S(=O)Cc3ncc(C)c(OC)c3C)[nH]c2c1 (stereo not drawn),-6,32µM*,-25%,?,?
O=C(Nc1ccc2c(c1)OCO2)N1CCCc2ccccc21,0,-12%,-10%,-6%,-1%
Cc1nc(-n2nc(C)c(Cc3ccc4c(c3)OCO4)c2C)sc1C(=O)Nc1cccc(Cl)c1,nt,11%,-22%,9%,?
Cc1cccc(Cn2cc(C(=O)Nc3ccc(F)c(C(F)(F)F)c3)ccc2=O)c1,nt,20%,?,?,25µM*
COc1ccc(-n2c(=O)c3c(c4cc(OC)ccc4n3C)n(CCC(C)C)c2=O)cc1,nt,11%,2%,-22%,6%
SMILES,Coupling enz,Tau ThT inhib,Tau fluor cs,USP1 inh,Tau fibril FP
O=C(CSc1ncc(S(=O)(=O)c2ccc(Cl)cc2)c(=O)[nH]1)Nc1cccc(C(F)(F)F)c1,nt,-6%,-13%,-26%,-2%
O=C1c2ccccc2C(=O)c2cc(S(=O)(=O)Nc3ccccc3)ccc21,-19,22µM*,14µM*[quencher],-22%,?
COc1cccc(/C=N/NC(=O)c2ccc3nc[nH]c3c2)c1O,1,?,-25%,-11%,-13%
Cc1cc2c(cc1C)NC(CC(=O)Nc1cccc(Cl)c1)C(=O)N2 (stereo not drawn),nt,?,25µM*[quencher],-1%,10%
COc1ccc(NC(=O)/C=C/c2ccccc2[N+](=O)[O-])c(OC)c1,-3,13µM*,?,-21%,10%
CCOC(=O)C1=C(C)NC2=C(C(=O)c3ccccc32)C1c1cccnc1 (stereo not drawn),1,?,-9%,-7%,6%
CN(C)[C@H]1C(=O)C(C(=O)NCN2CCCC2)=C(O)[C@]2(O)C(=O)C3=C(O)c4c(O)cccc4[C@@](C)(O)[C@H]3C[C@@H]12,-36*,nt,nt,nt,nt
NC(=O)CC(NC(=O)c1ccccc1)c1ccc(NCCOc2ccccc2)c([N+](=O)[O-])c1 (stereo not drawn),0,13µM*,-15%,-16%,5%
CCc1cccc2c(C(=O)COC(=O)c3ccc([N+](=O)[O-])s3)c[nH]c12,-4,7.1µM*,11µM*[quencher],-13%,-8%
Nc1ccc(N=Nc2ccccc2)c(N)n1,-3,13µM*,?,-26%,?
CCn1nc([N+](=O)[O-])c(C(C#N)c2nc3cc(C(F)(F)F)ccc3s2)c(Cl)c1=O (stereo not drawn),-2,4.5µM*,6.3µM*[quencher],?,20µM*
COc1ccc(-c2onc(C)c2C)cc1S(=O)(=O)NCc1ccc(Br)cc1,nt,2%,-25%,-25%,0%
CC1=CC(=O)c2ccccc2C1=O,-33*!,5µM*,7.1µM*[quencher],?,?
O=C(N/N=C(\CC(=O)c1cccs1)C(F)(F)F)c1ccncc1,13,14µM*,?,-3%,8%
CN1CCN(c2ncc3nc(-c4cccs4)c(=O)n(Cc4ccc(F)cc4)c3n2)CC1,3,nt,nt,nt,nt
COc1ccc(C2CC(=O)N3CN(C4CCCCC4)CSC3=C2C#N)cc1 (stereo not drawn),nt,18µM*,-19%,?,?
N#Cc1ccccc1OCC(=O)NNC(=O)CNC(=O)c1ccc(Br)o1,nt,nt,nt,-21%,nt
CC(=O)C1C(=O)c2c(cccc2[N+](=O)[O-])C1=Nc1ccc(S(N)(=O)=O)cc1 (stereo not drawn),0,13µM*,?,-13%,?
CC(=O)c1ccc(NS(=O)(=O)c2cc(-c3cc(C)no3)ccc2C)cc1,nt,-8%,-23%,-6%,-14%
Cc1cc(C)cc(NS(=O)(=O)c2ccc3[nH]cc(C(=O)NC4CCCCC4)c(=O)c3c2)c1,nt,?,?,-19%,7.9µM*
CC(=O)Nc1ccc(S(=O)(=O)NC2=C(N3CCN(c4ccc(F)cc4)CC3)C(=O)c3ccccc3C2=O)cc1,-56*,5.6µM*,13µM*[quencher],?,?
CC(C)OCCCn1c(=S)[nH]c2ccc(N3CCOCC3)cc2c1=O,-44*,-17%,-8%,-14%,7%
CCN(CCNC(=O)c1ccc(CSc2nc3ccncc3[nH]2)cc1)c1ccccc1,-4,?,25µM*[quencher],-6%,1%
